Measured values taken from PubChem BioAssay AID429 (Emory University Molecular Libraries Screening Center, 2006).
In all, about 64,000 compounds went through this assay and about 220 (0.34%) were called active. For the sample, actives were picked, then their nearest neighbours and some compounds at random. Values without a mark were called inactive.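 Rule for the calls: active = inhibition above 50%; inactive = the rest.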

Each compound was assayed against Heat shock protein HSP 90-alpha (Homo sapiens) (UniProt P07900) (assay: Hsp90 geldanamycin-site probe displacement – cell lysate, fluorescence polarization, NCI-N417 lysate, primary screen (AID 429;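 note: 0% = tracer plus lysate wells and 100% = tracer alone without lysate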)). Details: NCI-N417 lysate Hsp90, Cy3B-geldanamycin FP displacement; at 30 µM; stronger effect = higher value.
`CCOc1ccccc1C1CC(c2ccccc2)Nc2nc(N)nn21` (stereo unspecified) was tested, and the inhibition was 0.5%. Compound `CC1CCCN(C(=O)c2ccc3c(c2)C(=O)N(CCC2=CCCCC2)C3=O)C1` (stereo unspecified) has an inhibition of -1.14%. With `O=C(Nc1ccccc1-c1nnn(CC(=O)N2CCN(c3ccccc3)CC2)n1)c1cccs1` the inhibition was 0.39%. `O=C(O)c1cscn1` gave an inhibition of -1.54%. Compound `CCOC(=O)C1CCN(C(=O)COc2cc(C)c(Br)c(C)c2)CC1` has an inhibition of -0.95%. `CCCCc1nc2ccccc2c(=O)n1NC(=O)c1c(O)c2cccc3c2n(c1=O)CC3` gave an inhibition of -2.36%. For `CC(=O)Oc1cc2c(C(=O)NCCN3CCOCC3)c(C)oc2c2ccccc12`, the inhibition was 91% (active). In the case of `O=C(Nc1ccn(Cc2ccc(F)cc2)n1)c1ccncc1`, the inhibition is reported as -2.29%. `Cc1nn(-c2ccccc2)c(C)c1C(=O)OCC(=O)NC(=O)NC1CCCCC1` gave an inhibition of -2.89%. With `O=C(NCc1cn2ccsc2n1)Nc1cccc(Cl)c1` the inhibition was -4.35%. With `CCCN(CCc1ccccc1)C1CCc2c(O)cccc2C1` (stereo unspecified) the inhibition was -0.71%. `Nc1ccc2c3c(cccc13)C(=O)NC2=O` gave an inhibition of 7.71%. Compound `CCCC(=O)N1CCc2[nH]c3ccccc3c2C1` has an inhibition of -3.78%. `C=CCn1c(N)c(C(=O)OCC(C)C)c2nc3ccccc3nc21` was tested, and the inhibition was 65.5% (active). With `COC(=O)Cc1csc(Nc2c(C)n(C)n(-c3ccccc3)c2=O)n1` the inhibition was -1.47%. `Nn1c(SCC(=O)NC(=O)NC2CCCC2)nnc1-c1ccccc1F` gave an inhibition of -5.58%. For `Cc1nc2ccc(S(=O)(=O)NCC(=O)O)cc2s1`, the inhibition was -1.11%. For `Nc1cc(O)cc2cccnc12`, the inhibition was 150% (active). With `CNc1ncnc2c1ncn2[C@@H]1O[C@H](CO)[C@H](O)C1O` (stereo partly specified) the inhibition was -3.44%. Compound `COc1ccc(-n2c(SCC(=O)NCc3cccs3)nnc2-c2ccoc2C)cc1` has an inhibition of -1.94%. `O=C(O)CCC(=O)Nc1ccc(N2CCOCC2)cc1` was tested, and the inhibition was 8.24%. Compound `C#CCCCNc1cc(OC)cc2cccnc12` has an inhibition of -1.17%. `CCOc1cccc(/C(O)=C2/C(=O)C(=O)N(CCOC)C2c2ccncc2)c1` (stereo unspecified) showed an inhibition of 2.34%. `COc1ccccc1NC1=NC(c2ccc(Cl)cc2)N=C(N)N1` (stereo unspecified) gave an inhibition of 1.36%. Compound `Cc1ccc(S(=O)(=O)N2CCCC2CO)cc1` (stereo unspecified) has an inhibition of -1.22%. With `O=C(Nc1nsc(-c2ccccc2)n1)c1ccncc1` the inhibition was 1.14%. With `O=C(CCOc1ccccc1)NCc1ccccc1` the inhibition was 2.46%. Compound `COc1ccc(Cl)cc1S(=O)(=O)Nc1cccc(C(=O)O)c1` has an inhibition of -0.7%. `COC(=O)[C@@H](NC(=O)NCc1cccc(OC)c1)C(C)C` gave an inhibition of -1.26%. `CSCCC(NS(=O)(=O)/C=C/c1ccccc1)C(=O)N1CCC(C)CC1` (stereo unspecified) showed an inhibition of 0.46%. `CC(=O)N1CCC(C(=O)Nc2nc(-c3ccccc3)ns2)CC1` was tested, and the inhibition was -2.79%. For `CC(=O)C1=C(O)C(=O)N(c2ccc(S(N)(=O)=O)cc2)C1c1ccccc1F` (stereo unspecified), the inhibition was -1.25%. Work on `COc1cccc(Nc2ncccc2C(=O)O)c1` yielded an inhibition of 1.09%. `O=C(Nn1cnc2ccccc2c1=O)c1ccc(F)cc1Cl` gave an inhibition of -2.64%. `CC(C)(Oc1ccc(C2CC2(Cl)Cl)cc1)C(=O)O` (stereo unspecified) was tested, and the inhibition was 1.49%. `Cn1cccc1C1(C(F)(F)F)NCCNC1=O` (stereo unspecified) gave an inhibition of -0.05%. `OC[C@H]1O[C@@H](n2cnc3c(N[C@H]4CC5CCC4C5)ncnc32)[C@H](O)[C@@H]1O` (stereo partly specified) gave an inhibition of -1%. Work on `O=C(Nc1ccc(NC(=O)c2cccs2)cn1)c1ccco1` yielded an inhibition of -0.15%. With `CN(C)c1cc(N)c2ccccc2n1` (tested in a mixture with another compound) the inhibition was -9.07%. Compound `COc1nc(Oc2ccc(=O)n(C)n2)nc(N(C)C)n1` has an inhibition of -0.95%. Compound `O=c1nc2s/c(=C\c3ccco3)c(=O)n2nc1Cc1ccccc1` has an inhibition of -6.3%. Work on `COc1cc2c(cc1OC)C(c1ccncc1)CC(=O)N2` (stereo unspecified) yielded an inhibition of -0.47%. `CCC/C(O)=C1\C(=O)CC(C)(C)CC1=Nc1ccccc1OC` showed an inhibition of -4.54%. With `CCOc1ccc(N(CC(=O)NCc2ccc(OC)cc2)S(=O)(=O)c2c(C)noc2C)cc1` the inhibition was -5.24%. `O=c1c(F)cn(C2CCCO2)c(=O)n1Cc1ccccc1Cl` (stereo unspecified) was tested, and the inhibition was -6.6%. `O=C(CC1N=C2c3ccccc3N=C(SCc3ccccc3Cl)N2C1=O)NCc1ccco1` (stereo unspecified) showed an inhibition of -7.5%. Work on `COc1cc(C(=O)Nc2oc(-c3ccccc3)c(-c3ccccc3)c2C#N)cc(OC)c1OC` yielded an inhibition of 1.74%. Compound `Cc1ccc(S(=O)(=O)N(C)CC(=O)NC2CCCC2)cc1` has an inhibition of -0.25%. Compound `COc1ccc(C(=O)NCc2cn3ccccc3n2)cc1` has an inhibition of 2.11%. For `N#C/C(=C\c1ccc(O)c(O)c1)C(=O)NCc1ccccc1`, the inhibition was 77.1% (active). Compound `CC(C)C(c1nnnn1C1CCCC1)N1CCN(c2ccccc2F)CC1` (stereo unspecified) has an inhibition of -0.85%. `CC(C)C[C@H](NC(=O)[C@H](O)[C@H](N)Cc1ccccc1)C(=O)O` was tested, and the inhibition was -2.1%. With `CCOC(=O)CSc1nc2c(sc(=S)n2CCc2ccccc2)c(=O)n1Cc1ccco1` the inhibition was -1.25%. `CC(C)(C)NCC(O)COc1cccc2[nH]c(=O)[nH]c12` (stereo unspecified) was tested, and the inhibition was -2.65%. For `Cc1ccc(S(=O)(=O)NC(=O)N2CCCC(C)(C)C2)cc1`, the inhibition was -0.1%. `CCSc1nc2c(c(=O)[nH]1)C(c1cccnc1)C(C(=O)OC(C)C)=C(C)N2` (stereo unspecified) gave an inhibition of -0.2%. In the case of `C=CCNc1ncnc2ccc(Br)cc12`, the inhibition is reported as -2.85%. `CCCc1nc2ccccc2c(=O)n1NC(=O)c1c(O)c2ccccc2[nH]c1=O` gave an inhibition of -3.13%. With `O=C(O)C1CCCN(CCC=C(c2ccccc2)c2ccccc2)C1` (stereo unspecified) the inhibition was 0.96%. Work on `C[C@H](NC(=O)NCCc1ccccc1)C(=O)O` yielded an inhibition of 1.74%. `O=c1cc(CSc2ccccn2)nc(N2CCN(c3ccccc3)CC2)[nH]1` gave an inhibition of -2.49%.
